Measurements as given in PubChem BioAssay (NCATS).
Several values for one entry are separate records, joined by “and”; a condition that tells them apart may be missing. Equal values may be shown once. Records with an inconclusive call do not appear. Activity calls are given as the source filed them. Unless noted, calls come from the whole dose curve; as a rule, active = well fitted curve in the direction sought with a large enough effect; inconclusive = small, poorly fitted or top-dose-only effect, or another doubt; inactive = no such curve, though single readings can be large; an effect the other way counts as inactive or inconclusive.

Biological target: Cytochrome P450 2D6 (Homo sapiens) (UniProt P10635)
Test: Cytochrome P450 family 2 subfamily D member 6 (CYP2D6) small molecule antagonists: luciferase biochemical (cell-free) qHTS assay (AID 1645840; active = well fitted curve in the direction sought with a large enough effect in the repeat runs; an effect the other way counts as inactive or inconclusive; note: nearly all actives have a fitted effect of over 55% in size)
Details: P450-Glo CYP2D6 enzyme, luciferin luminescence, 1 h; series mostly up to 57.4 µM; activity change, negative = inhibition: at the top concentration
Method in brief: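 P450-Glo luminescent screen: recombinant CYP2D6 enzyme–proluciferin substrate mix preincubated with compound 10 min at room temperature, then NADPH regeneration added for 1 h at room temperature. Detection reagent added for 20 min; luciferin light read as relative luminescence units.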
% is set by controls: 0 for no effect and ±100 for the full control effect; potency is the fitted concentration of half-maximal effect.

Sequence of Cytochrome P450 2D6 (Homo sapiens) (P10635 whole entry, looked up): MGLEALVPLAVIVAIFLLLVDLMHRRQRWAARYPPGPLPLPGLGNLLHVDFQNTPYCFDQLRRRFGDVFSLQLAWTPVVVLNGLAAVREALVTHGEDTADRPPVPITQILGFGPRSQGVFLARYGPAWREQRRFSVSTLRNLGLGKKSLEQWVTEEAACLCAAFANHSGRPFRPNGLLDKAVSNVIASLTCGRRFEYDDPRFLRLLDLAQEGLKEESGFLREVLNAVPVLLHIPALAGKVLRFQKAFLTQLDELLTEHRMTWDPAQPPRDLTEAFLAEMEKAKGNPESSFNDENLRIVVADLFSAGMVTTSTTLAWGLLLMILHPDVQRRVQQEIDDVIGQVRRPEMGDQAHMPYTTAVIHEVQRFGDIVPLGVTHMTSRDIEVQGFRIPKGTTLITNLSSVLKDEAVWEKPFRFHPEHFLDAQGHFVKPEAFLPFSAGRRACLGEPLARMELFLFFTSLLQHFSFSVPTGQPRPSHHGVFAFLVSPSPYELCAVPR

Row | SMILES | activity change, negative = inhibition | Potency
1 | O=C(O)c1cccnc1 | 20.5% (inactive) | –
2 | CCCc1cc(C(N)=S)ccn1 | 1.13% (inactive) | –
3 | COC(=O)Nc1nc2ccc(C(=O)c3ccccc3)cc2[nH]1 | 8.81% (inactive) | –
4 | CCCCCCNC(=O)n1cc(F)c(=O)[nH]c1=O | – | 15.5 µM (active)
5 | COc1c(N2CCNC(C)C2)c(F)cc2c(=O)c(C(=O)O)cn(C3CC3)c12 (stereo not given) | – | inactive
6 | COCCCOc1cc(C[C@@H](C[C@H](N)[C@@H](O)C[C@H](C(=O)NCC(C)(C)C(N)=O)C(C)C)C(C)C)ccc1OC | 8.04% (inactive) | –
7 | CCn1cc(C(=O)O)c(=O)c2cc(F)c(N3CCNCC3)nc21 | 7.99% (inactive) | –
8 | C[C@@H]1C[C@H]2[C@@H]3CCC4=CC(=O)C=C[C@]4(C)[C@@]3(Cl)[C@@H](O)C[C@]2(C)[C@@]1(OC(=O)c1ccco1)C(=O)CCl | – | 2.45 µM (active)
9 | O=C(O)c1cc(=O)[nH]c(=O)[nH]1 | – | inactive
10 | CC(C)C[C@H](NC(=O)[C@H](CCc1ccccc1)NC(=O)CN1CCOCC1)C(=O)N[C@@H](Cc1ccccc1)C(=O)N[C@@H](CC(C)C)C(=O)[C@@]1(C)CO1 | -2.23% (inactive) | –
11 | CCn1cc(C(=O)O)c(=O)c2cc(F)c(N3CCNCC3)cc21 | 14.4% (inactive) | –
12 | Cc1nnc(C(=O)NC(C)(C)c2nc(C(=O)NCc3ccc(F)cc3)c(O)c(=O)n2C)o1 | 1.08% (inactive) | –
13 | CN(C)c1ccc(C(=C2C=CC(=[N+](C)C)C=C2)c2ccc(N(C)C)cc2)cc1 | – | 3.09 µM (active)
14 | N=C(N)c1ccc(OCCCCCOc2ccc(C(=N)N)cc2)cc1 | -15.5% (inactive) | –
15 | Nc1nc(F)nc2c1ncn2[C@@H]1O[C@H](CO)[C@@H](O)[C@@H]1O | -20.2% (inactive) | –
16 | O=C(O)CSCC(=O)NC1CCSC1=O (stereo not given) | 4.58% (inactive) | –

Row | SMILES | activity change, negative = inhibition | Potency
17 | CC(C)OC(=O)OCOP(=O)(CO[C@H](C)Cn1cnc2c(N)ncnc21)OCOC(=O)OC(C)C | 2.25% (inactive) | –
18 | CCC(=O)O[C@]1(C(=O)SCF)[C@H](C)C[C@H]2[C@@H]3C[C@H](F)C4=CC(=O)C=C[C@]4(C)[C@@]3(F)[C@@H](O)C[C@@]21C | 2.94% (inactive) | –
19 | CC(C)C1CCC(C(=O)N[C@H](Cc2ccccc2)C(=O)O)CC1 (stereo not given in full) | 19.3% (inactive) | –
20 | Nc1nc(N)nc(-c2cc(Cl)ccc2Cl)n1 | 0.542% (inactive) | –
21 | O=P(O)(O)C(O)(Cc1cccnc1)P(=O)(O)O | 8.97% (inactive) | –
22 | C[C@@H](CN1CC(=O)NC(=O)C1)N1CC(=O)NC(=O)C1 | -1.86% (inactive) | –
23 | CCN[C@H]1C[C@H](C)S(=O)(=O)c2sc(S(N)(=O)=O)cc21 | -14% (inactive) | –
24 | CC(=O)CC(c1ccccc1)c1c(O)c2ccccc2oc1=O (stereo not given) | -24.1% (inactive) | –
25 | CC(C)(C#N)c1cc(Cn2cncn2)cc(C(C)(C)C#N)c1 | -5.46% (inactive) | –
26 | COc1ccccc1OCC(O)COC(N)=O (stereo not given) | 6.61% (inactive) | –
27 | CN(Cc1cc(Br)cc(Br)c1N)C1CCCCC1 | – | 0.0195 µM (active)
28 | CCCc1nc(C)c2c(=O)[nH]c(-c3cc(S(=O)(=O)N4CCN(CC)CC4)ccc3OCC)nn12 | -22.5% (inactive) | –
29 | COc1cc(NS(=O)(=O)c2ccc(N)cc2)nc(OC)n1 | -17.9% (inactive) | –
30 | CCCOc1ccc(C(=O)OCCN(CC)CC)cc1N | – | 6.17 µM (active) and 6.74 µM (active)
31 | C1CCC(C(CC2CCCCN2)C2CCCCC2)CC1 (stereo not given) | – | 0.138 µM (active)

Biological target: Cytochrome P450 2C9 (Homo sapiens) (UniProt P11712)
Test: Cytochrome P450 family 2 subfamily C member 9 (CYP2C9) small molecule antagonists: luciferase biochemical (cell-free) qHTS assay (AID 1645842; active = well fitted curve in the direction sought with a large enough effect in the repeat runs; an effect the other way counts as inactive or inconclusive; note: nearly all actives have a fitted effect of over 55% in size)
Details: P450-Glo CYP2C9 enzyme assay, luciferin luminescence; series mostly up to 57.4 µM; activity change, negative = inhibition: at the top concentration
Method in brief: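 Luminescence, after 20 min with luciferin detection reagent, reflected CYP2C9 turnover during a 1 h NADPH-driven reaction at 37C. Enzyme-substrate mix contained 0.4% bovine serum albumin and was preincubated with compound 10 min at room temperature.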

Sequence of Cytochrome P450 2C9 (Homo sapiens) (P11712 whole entry, looked up): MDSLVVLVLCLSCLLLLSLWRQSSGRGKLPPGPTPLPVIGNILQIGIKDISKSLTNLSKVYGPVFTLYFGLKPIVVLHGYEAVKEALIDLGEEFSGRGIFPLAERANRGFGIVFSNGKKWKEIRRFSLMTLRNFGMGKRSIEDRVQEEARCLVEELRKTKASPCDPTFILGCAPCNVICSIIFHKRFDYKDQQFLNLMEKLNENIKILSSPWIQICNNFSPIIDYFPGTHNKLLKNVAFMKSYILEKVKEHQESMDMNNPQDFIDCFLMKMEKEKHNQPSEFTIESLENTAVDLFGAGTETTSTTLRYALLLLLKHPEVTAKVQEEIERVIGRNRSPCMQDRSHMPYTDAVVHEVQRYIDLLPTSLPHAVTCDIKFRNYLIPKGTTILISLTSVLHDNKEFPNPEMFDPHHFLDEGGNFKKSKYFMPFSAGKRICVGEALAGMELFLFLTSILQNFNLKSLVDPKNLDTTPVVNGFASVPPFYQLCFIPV

Row | SMILES | Potency | activity change, negative = inhibition
32 | CNC(=O)c1cc(Oc2ccc(NC(=O)Nc3ccc(Cl)c(C(F)(F)F)c3)cc2)ccn1 | 19.5 µM (active) | –
33 | CNCC[C@H](Oc1cccc2ccccc12)c1cccs1 | – | 1.34% (inactive)
34 | COc1cc2ncnc(Nc3cccc(Cl)c3)c2cc1OC | 8.49 µM (active) | –
35 | CNS(=O)(=O)CCc1ccc2[nH]cc(C3CCN(C)CC3)c2c1 | – | 3.58% (inactive)
36 | CC(C(=O)O)c1ccc2c(c1)CC(=O)c1ccccc1S2 (stereo not given) | – | -6.68% (inactive)

System: not listed separately
Test: Primary qHTS for inhibitors of nuclear receptor binding SET domain protein 2 (NSD2) in an isogenic RCH-ACV NSD2 p.E1099K mutant (9B) (AID 1645876); note: nearly all actives have a fitted effect of over 70% in size
Details: RCH-ACV (leukaemia line) NSD2 E1099K (9B) viability, CellTiter-Glo, 72 h; series mostly up to 44.9 µM; activity change, negative = viability loss: at the top concentration

Row | SMILES | Potency | activity change, negative = viability loss | outcome
37 | O=C(O)c1cccnc1 | inactive | – | –
38 | CCCc1cc(C(N)=S)ccn1 | inactive | – | –
39 | COC(=O)Nc1nc2ccc(C(=O)c3ccccc3)cc2[nH]1 | 211 nM (active) and 417 nM (active) | – | –
40 | CCCCCCNC(=O)n1cc(F)c(=O)[nH]c1=O | 8.41 µM (active) and 10.5 µM (active) | – | –
41 | COc1c(N2CCNC(C)C2)c(F)cc2c(=O)c(C(=O)O)cn(C3CC3)c12 (stereo not given) | inactive | – | –
42 | CCn1cc(C(=O)O)c(=O)c2cc(F)c(N3CCNCC3)nc21 | – | -0.713% (inactive) | –
43 | C[C@@H]1C[C@H]2[C@@H]3CCC4=CC(=O)C=C[C@]4(C)[C@@]3(Cl)[C@@H](O)C[C@]2(C)[C@@]1(OC(=O)c1ccco1)C(=O)CCl | 23.7 µM (active) | – | –
44 | CNC(=O)c1cc(Oc2ccc(NC(=O)Nc3ccc(Cl)c(C(F)(F)F)c3)cc2)ccn1 | 9.34 µM (active) and 21.1 µM (active) and 5.15 µM (active) | – | –
45 | O=C(O)c1cc(=O)[nH]c(=O)[nH]1 | – | 8.54% (inactive) | –
46 | CNCC[C@H](Oc1cccc2ccccc12)c1cccs1 | 23.7 µM (active) | – | –
47 | CC(C)C[C@H](NC(=O)[C@H](CCc1ccccc1)NC(=O)CN1CCOCC1)C(=O)N[C@@H](Cc1ccccc1)C(=O)N[C@@H](CC(C)C)C(=O)[C@@]1(C)CO1 | 7.5 nM (active) and 10.5 nM (active) | – | –
48 | CCn1cc(C(=O)O)c(=O)c2cc(F)c(N3CCNCC3)cc21 | inactive | – | –
49 | Cc1nnc(C(=O)NC(C)(C)c2nc(C(=O)NCc3ccc(F)cc3)c(O)c(=O)n2C)o1 | inactive | – | –
50 | CN(C)c1ccc(C(=C2C=CC(=[N+](C)C)C=C2)c2ccc(N(C)C)cc2)cc1 | 33.5 nM (active) and 296 nM (active) | – | –
51 | N=C(N)c1ccc(OCCCCCOc2ccc(C(=N)N)cc2)cc1 | 4.73 µM (active) and 3.72 µM (active) | – | –
52 | Nc1nc(F)nc2c1ncn2[C@@H]1O[C@H](CO)[C@@H](O)[C@@H]1O | 2.09 µM (active) and 94.4 nM (active) and 1.29 µM (active) | – | –
53 | COc1cc2ncnc(Nc3cccc(Cl)c3)c2cc1OC | 11.5 µM (active) | – | –

Row | SMILES | Potency | activity change, negative = viability loss | outcome
54 | O=C(O)CSCC(=O)NC1CCSC1=O (stereo not given) | inactive | – | –
55 | CC(C)OC(=O)OCOP(=O)(CO[C@H](C)Cn1cnc2c(N)ncnc21)OCOC(=O)OC(C)C | – | -3.11% (inactive) | –
56 | CC(C)C1CCC(C(=O)N[C@H](Cc2ccccc2)C(=O)O)CC1 (stereo not given in full) | inactive | – | –
57 | Nc1nc(N)nc(-c2cc(Cl)ccc2Cl)n1 | inactive | – | –
58 | O=P(O)(O)C(O)(Cc1cccnc1)P(=O)(O)O | inactive | – | –
59 | C[C@@H](CN1CC(=O)NC(=O)C1)N1CC(=O)NC(=O)C1 | 16.8 µM (active) and 5.25 µM (active) | – | –
60 | CCN[C@H]1C[C@H](C)S(=O)(=O)c2sc(S(N)(=O)=O)cc21 | inactive | – | –
61 | CC(=O)CC(c1ccccc1)c1c(O)c2ccccc2oc1=O (stereo not given) | inactive | – | –
62 | CC(C)(C#N)c1cc(Cn2cncn2)cc(C(C)(C)C#N)c1 | – | 8.44% (inactive) | –
63 | COc1ccccc1OCC(O)COC(N)=O (stereo not given) | – | – | inactive
64 | CNS(=O)(=O)CCc1ccc2[nH]cc(C3CCN(C)CC3)c2c1 | inactive | – | –
65 | CN(Cc1cc(Br)cc(Br)c1N)C1CCCCC1 | inactive | – | –
66 | CCCc1nc(C)c2c(=O)[nH]c(-c3cc(S(=O)(=O)N4CCN(CC)CC4)ccc3OCC)nn12 | inactive | – | –
67 | COc1cc(NS(=O)(=O)c2ccc(N)cc2)nc(OC)n1 | – | – | inactive
68 | CCCOc1ccc(C(=O)OCCN(CC)CC)cc1N | inactive | – | –
69 | C1CCC(C(CC2CCCCN2)C2CCCCC2)CC1 (stereo not given) | 7.42 µM (active) | – | –
70 | CC(C(=O)O)c1ccc2c(c1)CC(=O)c1ccccc1S2 (stereo not given) | inactive | – | –
